Several values for one entry are separate records, joined by “and”; a condition that tells them apart may be missing. Equal values may be shown once. Inconclusive results are not listed. Activity calls are given as the source filed them. Rule for the calls, unless noted: active = hit-call score of the fitted dose curve at least 0.9, where 1 is the maximum; inactive = score below 0.9.
How the values were obtained:
[1] = read-out: E-selectin (Homo sapiens) (UniProt P16581); assay: BSK_SAg_Eselectin: BioMAP Diversity Plus: SAg Assay for Eselectin Biomarker Activity (AID 2283091); settings: primary human HUVEC with PBMC; actives raise or lower the signal
Method in brief: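 HUVEC co-cultured with PBMC, compound dosed then read at 24 h; E-selectin measured by ELISA. Activity fitted bidirectionally against DMSO as negative control and baseline.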

[2] = read-out: Monokine induced gamma interferon (MIG), CXCL9 (gene 4283); assay: BSK_SAg_MIG: BioMAP Diversity Plus: SAg Assay for Monokine induced gamma interferon (MIG) Biomarker Activity (AID 2283092); settings: primary human HUVEC with PBMC; actives raise or lower the signal
Method in brief: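 Values reflect bidirectional fitting of ELISA-measured MIG against DMSO vehicle, taken 24 h after dosing of a co-culture of human umbilical vein endothelial cells and peripheral blood mononuclear cells.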

[3] = BSK_SAg_PBMCCytotoxicity: PBMC Cytotoxicity Assessment in the BioMAP Diversity Plus: SAg Assay (AID 2283093); settings: primary human HUVEC with PBMC;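 note: PBMC viability measured as Alamar Blue reduction fluorescence at 546/580 nm; fitted both ways against DMSO so a hit may be loss or gain of signal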;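 for AC50: PBMC superantigen activated with SEB plus TSST-1 one hour after compound addition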
Method in brief: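 Compound added to 75,000 PBMC/well for 1 h; SEB and TSST-1 then added at 20 ng/mL final each; 90 h incubation; Alamar Blue 6 h; read 546/580 nm ex/em. Activity fitted bidirectionally relative to DMSO baseline.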

[4] = read-out: Interleukin-8 (IL8), CXCL8 (gene 3576); assay: BSK_SAg_IL8: BioMAP Diversity Plus: SAg Assay for Interleukin-8 (IL8) Biomarker Activity (AID 2283094); settings: primary human HUVEC with PBMC; actives raise or lower the signal
Method in brief: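 ELISA read-out of IL-8 in a primary human vascular co-culture (umbilical vein endothelium plus PBMC), taken 24 h after compound addition. Values derive from bidirectional fits against DMSO negative controls.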

[5] = BSK_SAg_Proliferation: Cell Proliferation Assessment in the BioMAP Diversity Plus: SAg Assay (AID 2283095); settings: primary human HUVEC with PBMC;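 note: relative cell number as total protein by SRB absorbance in sub-confluent culture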
Method in brief: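 Cells (endothelium plus PBMC, human primary) were dosed with chemical, cultured 96 h, fixed in 10% TCA and stained with 0.1% SRB. Absorbance at 560 nm gave relative protein, fitted bidirectionally relative to DMSO.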

[6] = BSK_SAg_SRB: Viability Assessment in the BioMAP Diversity Plus: SAg Assay (AID 2283096); settings: primary human HUVEC with PBMC;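 note: cells read one day after compound addition; hits may be either gain or loss of signal compared with DMSO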
Method in brief: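 Total protein by sulforhodamine B staining, 24 h after dosing, in HUVEC–PBMC co-culture; DMSO-referenced bidirectional fitting.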

[7] = target: human CYP19A1, CYP19A1 (gene 1588) (UniProt P11511); assay: NVS_ADME_hCYP19A1: NovaScreen (NVS) CYP450-related Enzyme Activity (ADME) Assay for human CYP19A1 (AID 2283098; active = hit-call score of the fitted dose curve at least 0.9, where 1 is the maximum)
Method in brief: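 Biochem, cell-free; recombinant enzyme + specific substrate; fluorescence intensity at 0.5 h post-dose; 10 uM duplicate primary, conc. series for actives; acetonitrile = negative control/baseline; positive and negative controls on every plate.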

[8] = target: human CYP2B6, CYP2B6 (gene 1555) (UniProt P20813); assay: NVS_ADME_hCYP2B6: NovaScreen (NVS) CYP450-related Enzyme Activity (ADME) Assay for human CYP2B6 (AID 2283101; active = hit-call score of the fitted dose curve at least 0.9, where 1 is the maximum)
Method in brief: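 Compounds were first screened in duplicate at 10 uM against recombinant enzyme, with the fluorescent product measured after 1 hour. Active compounds were retested over a concentration series. Loss of fluorescence versus acetonitrile control was scored as reduced enzyme activity.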

[9] = target: human CYP1A1, CYP1A1 (gene 1543) (UniProt P04798); assay: NVS_ADME_hCYP1A1: NovaScreen (NVS) CYP450-related Enzyme Activity (ADME) Assay for human CYP1A1 (AID 2283100; active = hit-call score of the fitted dose curve at least 0.9, where 1 is the maximum)
Method in brief: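 Cell-free fluorescence assay of recombinant human CYP1A1 activity with a specific substrate, read 1 h after dosing. Compounds were screened in duplicate at 10 uM, then hits tested in concentration-response up to 20 uM; acetonitrile served as baseline.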

[10] = target: human CYP1A2, CYP1A2 (gene 1544) (UniProt P05177); assay: NVS_ADME_hCYP1A2: NovaScreen (NVS) CYP450-related Enzyme Activity (ADME) Assay for human CYP1A2 (AID 2283102; active = hit-call score of the fitted dose curve at least 0.9, where 1 is the maximum;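 note: fluorescence from turnover of a fluorogenic substrate by recombinant insect-cell CYP1A2; potency for inhibition since loss of fluorescence marks reduced CYP1A2 activity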)
Experimental: NVS_ADME_hCYP1A2 is a biochemical, single-readout assay that uses extracted gene-proteins from insect cells in a cell-free assay. Measurements were taken 0.5 hour after chemical dosing in a 96-well plate.NVS_ADME_hCYP1A2 is one of one assay component(s) measured or calculated from the NVS_ADME_hCYP1A2 assay. It is designed to make measurements of enzyme activity, a form of enzyme reporter, as detected with fluorescence intensity signals by Fluorescence technology.Data from the assay component NVS_ADME_hCYP1A2 was analyzed into 1 assay endpoint. This assay endpoint, NVS_ADME_hCYP1A2, was analyzed in the positive analysis fitting direction relative to Acetonitrile as the negative control and baseline of activity. Using a type of enzyme reporter, loss-of-signal activity can be used to understand changes in the enzymatic activity as they relate to the gene CYP1A2. Furthermore, this assay endpoint can be referred to as a primary readout, because this assay has produced multiple assay endpoints where this one serves a enzymatic activity function. To generalize the intended target to other relatable targets, this assay endpoint is annotated to the cyp intended target family, where the subfamily is xenobiotic metabolism. […]

Measured: AC50

E-selectin (Homo sapiens), sequence (P16581 whole entry, looked up): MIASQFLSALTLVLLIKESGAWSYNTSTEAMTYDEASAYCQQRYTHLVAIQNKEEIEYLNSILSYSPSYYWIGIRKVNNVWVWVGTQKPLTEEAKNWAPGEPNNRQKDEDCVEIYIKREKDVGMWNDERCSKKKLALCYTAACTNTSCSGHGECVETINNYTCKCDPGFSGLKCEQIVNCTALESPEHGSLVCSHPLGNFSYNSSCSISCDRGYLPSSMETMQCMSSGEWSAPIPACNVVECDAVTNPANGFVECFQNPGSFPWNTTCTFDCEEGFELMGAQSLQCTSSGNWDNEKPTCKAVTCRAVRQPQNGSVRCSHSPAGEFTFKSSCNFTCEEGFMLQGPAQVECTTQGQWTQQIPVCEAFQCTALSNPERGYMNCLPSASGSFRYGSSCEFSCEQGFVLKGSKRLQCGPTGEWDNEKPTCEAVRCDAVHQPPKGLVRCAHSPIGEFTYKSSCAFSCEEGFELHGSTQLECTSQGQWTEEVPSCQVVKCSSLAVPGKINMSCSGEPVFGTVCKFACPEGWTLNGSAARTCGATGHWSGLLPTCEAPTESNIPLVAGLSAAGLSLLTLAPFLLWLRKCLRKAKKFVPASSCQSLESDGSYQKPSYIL
human CYP19A1, CYP19A1 (gene 1588), sequence (P11511 whole entry, looked up): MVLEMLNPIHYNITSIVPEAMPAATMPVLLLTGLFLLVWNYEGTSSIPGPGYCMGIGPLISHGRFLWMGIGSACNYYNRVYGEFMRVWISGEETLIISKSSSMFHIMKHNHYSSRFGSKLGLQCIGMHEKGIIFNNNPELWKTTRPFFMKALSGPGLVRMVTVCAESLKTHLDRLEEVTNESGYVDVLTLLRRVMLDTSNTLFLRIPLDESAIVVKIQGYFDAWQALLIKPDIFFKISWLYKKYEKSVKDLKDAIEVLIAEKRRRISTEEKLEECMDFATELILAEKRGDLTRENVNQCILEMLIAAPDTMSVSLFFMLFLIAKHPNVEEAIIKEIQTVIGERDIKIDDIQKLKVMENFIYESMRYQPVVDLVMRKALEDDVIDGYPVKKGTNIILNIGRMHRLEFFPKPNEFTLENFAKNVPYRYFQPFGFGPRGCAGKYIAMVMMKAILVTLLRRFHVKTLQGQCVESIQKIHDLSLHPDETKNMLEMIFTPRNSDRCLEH
human CYP2B6, CYP2B6 (gene 1555), sequence (P20813 whole entry, looked up): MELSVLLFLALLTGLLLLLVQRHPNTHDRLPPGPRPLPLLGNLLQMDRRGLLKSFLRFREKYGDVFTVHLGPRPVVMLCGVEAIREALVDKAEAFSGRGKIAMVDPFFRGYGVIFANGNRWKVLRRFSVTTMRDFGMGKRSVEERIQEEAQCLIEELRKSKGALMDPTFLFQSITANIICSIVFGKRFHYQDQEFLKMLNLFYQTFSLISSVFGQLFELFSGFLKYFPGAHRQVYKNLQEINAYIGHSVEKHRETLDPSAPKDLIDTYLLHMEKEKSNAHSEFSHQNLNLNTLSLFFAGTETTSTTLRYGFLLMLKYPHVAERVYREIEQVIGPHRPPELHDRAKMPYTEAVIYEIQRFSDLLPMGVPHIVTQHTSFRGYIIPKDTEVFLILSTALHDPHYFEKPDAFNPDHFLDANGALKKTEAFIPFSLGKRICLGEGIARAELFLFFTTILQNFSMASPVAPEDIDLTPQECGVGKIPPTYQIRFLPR
human CYP1A1, CYP1A1 (gene 1543), sequence (P04798 whole entry, looked up): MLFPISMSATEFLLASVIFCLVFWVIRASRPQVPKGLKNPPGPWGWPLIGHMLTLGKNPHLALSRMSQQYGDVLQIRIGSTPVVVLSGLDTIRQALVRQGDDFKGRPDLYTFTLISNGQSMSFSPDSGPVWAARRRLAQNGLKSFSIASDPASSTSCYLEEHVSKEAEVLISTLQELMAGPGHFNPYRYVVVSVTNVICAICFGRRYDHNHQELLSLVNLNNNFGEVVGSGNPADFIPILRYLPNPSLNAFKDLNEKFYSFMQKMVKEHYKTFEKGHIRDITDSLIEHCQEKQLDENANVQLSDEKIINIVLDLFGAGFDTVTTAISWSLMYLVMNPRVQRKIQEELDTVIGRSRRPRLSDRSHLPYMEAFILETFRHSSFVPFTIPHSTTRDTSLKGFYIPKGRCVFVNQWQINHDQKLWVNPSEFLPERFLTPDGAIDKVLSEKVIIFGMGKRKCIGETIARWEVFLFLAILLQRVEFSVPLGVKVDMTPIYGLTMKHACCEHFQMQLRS
human CYP1A2, CYP1A2 (gene 1544), sequence (P05177 whole entry, looked up): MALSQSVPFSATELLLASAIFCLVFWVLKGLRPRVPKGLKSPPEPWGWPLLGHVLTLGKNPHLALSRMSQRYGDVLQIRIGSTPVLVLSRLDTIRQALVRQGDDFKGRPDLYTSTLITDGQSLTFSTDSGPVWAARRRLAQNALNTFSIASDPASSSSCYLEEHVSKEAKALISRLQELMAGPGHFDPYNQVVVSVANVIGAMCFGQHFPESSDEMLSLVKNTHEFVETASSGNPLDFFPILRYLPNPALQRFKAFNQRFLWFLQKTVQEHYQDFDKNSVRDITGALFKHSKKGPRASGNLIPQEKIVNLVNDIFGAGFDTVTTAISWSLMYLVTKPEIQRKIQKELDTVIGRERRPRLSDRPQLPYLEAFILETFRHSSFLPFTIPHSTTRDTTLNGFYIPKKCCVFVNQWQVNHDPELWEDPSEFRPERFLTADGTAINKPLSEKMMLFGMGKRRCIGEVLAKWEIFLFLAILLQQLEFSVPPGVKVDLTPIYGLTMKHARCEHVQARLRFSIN

CCCCC(CC)C(=O)OCCOCCOCCOCCOC(=O)C(CC)CCCC (centres undefined)
inactive: [1] | [2] | [3] | [4] | [5] | [6]

Clc1ccc(Nc2nnc(Cc3ccncc3)c3ccccc23)cc1
inactive: [1] | [2] | [3] | [4] | [5] | [6]

CN(CCO)S(=O)(=O)C(F)(F)C(F)(F)C(F)(F)C(F)(F)C(F)(F)C(F)(F)C(F)(F)C(F)(F)F
inactive: [1] | [2] | [3] | [4] | [5] | [6]

CCCCCCc1ccc(N)cc1
inactive: [7]

COCN(COC)c1nc(N(COC)COC)nc(N(COC)COC)n1
inactive: [1] | [2] | [3] | [4] | [5] | [6]

NC(=NCCCCCCN=C(N)/N=C(\N)Nc1ccc(Cl)cc1)/N=C(\N)Nc1ccc(Cl)cc1
active: [1] 5.02 µM | [2] 7.58 µM | [3] 7.06 µM | [4] 896 nM | [5] 2.72 µM | [6] 4.89 µM

Oc1c(Cl)cc(Cl)cc1Sc1cc(Cl)cc(Cl)c1O
active: [1] 8.08 µM and 7.11 µM | [2] 12.4 µM and 12 µM | [3] 29.1 µM and 30 µM | [4] 4.54 µM and 5.28 µM | [5] 5.29 µM and 5.92 µM | [6] 23.8 µM and 17.2 µM

CCC(C)c1ccccc1O (centres undefined)
inactive: [1] | [2] | [3] | [4] | [5] | [6]

C=COC(=O)C(C)(C)CCCCCC
active: [1] 32.2 µM | [3] 36.8 µM | [5] 30.7 µM | [6] 36.1 µM
inactive: [2] | [4]

CN(Cc1cnc2nc(N)nc(N)c2n1)c1ccc(C(=O)N[C@@H](CCC(=O)O)C(=O)O)cc1
active: [5] 3.39 µM and 2.18 µM and 1.17 µM
not listed: [7] | [9] | [10]
inactive: all other assays above

COC1=CC(=O)C[C@@H](C)[C@]12Oc1c(Cl)c(OC)cc(OC)c1C2=O
inactive: [1] | [2] | [3] | [4] | [5] | [6]

CC(C)(C)c1ccc(O)c(O)c1
active: [1] 19.2 µM | [2] 34.8 µM | [3] 3.06 µM | [4] 20000 nM | [5] 2.68 µM | [6] 29.1 µM

O=C(CCCN1CCC(O)(c2ccc(Cl)cc2)CC1)c1ccc(F)cc1
inactive: [1] | [2] | [3] | [4]
active: [5] 27 µM | [6] 19 µM

C=CC(=C)CC/C=C(\C)CCC=C(C)C
inactive: [1] | [2] | [3] | [4] | [5] | [6]

Cc1ccc(C(=O)c2ccccc2)cc1
inactive: [1] | [2] | [3] | [4] | [5] | [6]

OCC(CO)(CBr)CBr
inactive: [1] | [2] | [3] | [4] | [5] | [6]

O=P(O)(O)CCC(F)(F)C(F)(F)C(F)(F)C(F)(F)C(F)(F)C(F)(F)F
inactive: [1] | [2] | [3] | [4] | [5] | [6]

O=C(O)CCC(F)(F)C(F)(F)C(F)(F)C(F)(F)C(F)(F)F
inactive: [1] | [2] | [3] | [4] | [5] | [6]

O=C1c2ccc(O)c(O)c2C(=O)c2c(O)ccc(O)c21
inactive: [1] | [2] | [3] | [4] | [5] | [6]

C=CC(=O)OCCC(F)(F)C(F)(F)C(F)(F)C(F)(F)C(F)(F)C(F)(F)C(F)(F)C(F)(F)F
inactive: [1] | [2] | [3] | [4] | [5] | [6]

CC(=O)Nc1ccc(O)cc1
inactive: [2] | [3] | [4] | [5] | [6]

O=P(O)(O)CCC(F)(F)C(F)(F)C(F)(F)C(F)(F)C(F)(F)C(F)(F)C(F)(F)C(F)(F)F
inactive: [1] | [2] | [3] | [4] | [5]
active: [6] 25.1 µM and 38.3 µM

CCOC(=O)CN[C@@H](C(=O)N1CC[C@H]1C(=O)NCc1ccc(/C(N)=N/O)cc1)C1CCCCC1
inactive: [1] | [2] | [3] | [4] | [5] | [6]

CCCCc1oc2ccccc2c1C(=O)c1cc(I)c(OCCN(CC)CC)c(I)c1
active: [1] 22.7 µM | [2] 22.9 µM | [3] 8.86 µM | [4] 15100 nM | [5] 4.1 µM | [6] 13.4 µM

O=C1OC2(c3ccccc31)c1cc(I)c(O)c(I)c1Oc1c2cc(I)c(O)c1I
inactive: [2] | [3] | [4] | [5] | [6]

CC[N+](CC)(CC)Cc1ccccc1
inactive: [1] | [2] | [3] | [4] | [5] | [6]

Cc1[nH]nc2c1N=C(c1ccccc1Cl)c1cc([N+](=O)[O-])ccc1N2
active: [1] 4.48 µM | [2] 8.28 µM | [4] 893 nM | [5] 1.94 µM | [6] 2.15 µM
inactive: [3]

CCCCCC(C)OC(=O)COc1ccc(Cl)c2cccnc12 (centres undefined)
inactive: [9]
active: [10] 751 nM

O=C1NS(=O)(=O)c2ccccc21
inactive: [1] | [2] | [3] | [4] | [5] | [6]

CS(=O)(=O)c1ccc([C@@H](CC2CCCC2)C(=O)Nc2cnccn2)cc1Cl
active: [5] 15.2 µM
inactive: [1] | [2] | [4] | [6]

— PubChem BioAssay (EPA / NIEHS)
